About 31,000 (8.9%) of roughly 350,000 compounds were called active. Inconclusive results (about 15%) are left out. Shown is part of a subset that was picked to be rich in actives. Unmarked numbers belong to inactive results. The call rests on the fitted dose curve; in most records, active means well fitted inhibition curve with a large enough effect; inconclusive means small, poorly fitted or top-dose-only effect; inactive means no such curve, though single readings can be large or run the other way.
target: Histone-lysine N-methyltransferase EHMT2 (Homo sapiens) (UniProt Q96KQ7); test: qHTS Assay for Inhibitors of Histone Lysine Methyltransferase G9a; settings: G9a H3K9 monomethylation, AlphaScreen, 2 h; series mostly up to 59 µM; activity, negative = inhibition: at the top concentration; further: nearly all actives have a fitted effect of over 75% in size
Sequence (Q96KQ7 913-1193 limits assumed): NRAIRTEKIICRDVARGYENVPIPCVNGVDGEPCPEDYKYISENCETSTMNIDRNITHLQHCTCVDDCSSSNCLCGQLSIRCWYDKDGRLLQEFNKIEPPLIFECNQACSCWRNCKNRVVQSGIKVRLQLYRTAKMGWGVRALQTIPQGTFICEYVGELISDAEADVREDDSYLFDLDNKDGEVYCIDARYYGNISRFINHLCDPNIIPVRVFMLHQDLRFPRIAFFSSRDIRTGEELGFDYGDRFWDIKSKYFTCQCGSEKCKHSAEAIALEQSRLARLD
In short: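 Quantitative HTS format: methyltransferase activity on a biotin-tagged H3K9 peptide is measured by AlphaScreen, using a rabbit anti-monomethyl-H3K9 antibody with streptavidin donor and anti-IgG acceptor beads. Final levels are 20 nM enzyme, 500 nM peptide, 20 uM SAM; 2 h RT.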
On the % scale 0 is the no-effect control and ±100 the full control effect; potency means the concentration at half of the fitted maximal effect.

Row | SMILES | activity, negative = inhibition | Potency
1 | CCC(C(=O)Nc1cccc(-c2nc3cccnc3s2)c1C)c1ccccc1 (stereo not drawn) | 8.59% | –
2 | CCOc1ccc(CCNC(=O)Cn2nc(CC)n3c(cc4sc(CC)cc43)c2=O)cc1OCC | -35.1% | –
3 | COc1ccc(-c2cn3c(n2)sc2cc(C(=O)Nc4ccccc4F)ccc23)cc1 | 5.43% | –
4 | COC(=O)Cc1ccc(OC(=O)C2CCN(S(=O)(=O)c3ccc(OC)c(OC)c3)CC2)cc1 | 13.8% [at 12.7 µM] | –
5 | CC(=O)Nc1cccc(NC(=O)CSc2nccn2Cc2ccc3c(c2)OCO3)c1 | 6.93% | –
6 | CCOC(=O)/C(C#N)=C/c1ccc(N2CCCCC2)cc1 | 442% [at 102 µM] | –
7 | Cc1ccc(CSCC(=O)N(C)CC(=O)Nc2cccc(F)c2)cc1 | 5.8% [at 102 µM] | –
8 | CS(=O)(=O)Nc1ccccc1C(=O)OCC(=O)NC1CC1 | 15.6% [at 12.7 µM] | –
9 | COc1cccc(C(=O)Nc2ccc(N3CCN(C(=O)c4ccco4)CC3)cc2)c1 | -10.2% [at 102 µM] | –
10 | CCOc1ccc(S(=O)(=O)Nc2ccc(C(=O)NCCCN3CCCC3=O)cc2)cc1 | 12.9% | –
11 | Cc1ccc(NC(=O)c2c(NC(=O)CCC(=O)O)sc3c2CCCCC3)cc1 | – | 28.2 µM (active)
12 | O=C(CSC(=S)N1CCOCC1)c1ccccc1 | – | 7.08 µM (active)
13 | Cc1c(NC(=O)Cc2ccccc2)cccc1-c1nc2cccnc2s1 | -27.2% | –
14 | O=C(CSCc1cnn(-c2ccccc2)c1-n1cccc1)NCc1ccc(Cl)cc1 | -27.5% | –
15 | CCOC(=O)c1[nH]c(C)c(CCC(=O)N2CCN(c3ccccc3)CC2)c1C | – | inactive
16 | COc1cccc(N2CC(C(=O)NCc3n[nH]c(=O)c4ccccc34)CC2=O)c1 (stereo not drawn) | -7.83% [at 2.33 µM] | –
17 | COc1ccc(-c2nn(CC(=O)NC3CCCC3)c3c2cnc2ccc(F)cc23)cc1 | 4.34% | –
18 | O=C(O)c1cccc(S(=O)(=O)N2CC=C(c3ccccc3)CC2)c1 | 23% [at 12.7 µM] | –
19 | Nc1ccc(Nc2ccccc2)cc1 | – | 4.47 µM (active)
20 | OC(COc1ccc(Br)cc1)CN1CCCC1 (stereo not drawn) | 2.27% [at 102 µM] | –
21 | Cc1cc(Br)ccc1NC(=O)Cn1cnc2sc(C)c(S(=O)(=O)N3CCN(C)CC3)c2c1=O | -1.64% | –
22 | O=C(NCC1CCCO1)c1cc2c(s1)CCCC2 (stereo not drawn) | 29.8% [at 12.7 µM] | –
23 | COc1cc(NC(=S)N2CCCC(C)C2)cc(OC)c1OC (stereo not drawn) | – | 50.1 µM (active)
24 | O=C(Nc1ccc(Cl)cn1)Nc1cccs1 | – | 56.2 µM (active)

Row | SMILES | activity, negative = inhibition | Potency
25 | COc1cc(-c2c(-c3ccc4c(c3)OCO4)noc2C)ccc1F | 73.1% [at 102 µM] | –
26 | COc1ccc(-c2noc(C(C)NS(=O)(=O)c3ccc(NC(C)=O)cc3)n2)cc1 (stereo not drawn) | 22.5% [at 102 µM] | –
27 | O=c1c2cc(-c3ccccc3)sc2nc2n1N=C(c1cccs1)CS2 | – | 11.2 µM (active)
28 | COc1ccc2nc(Nc3nc(-c4ccncc4)cs3)sc2c1 | 4.27% [at 102 µM] | –
29 | O=C(CNC(=O)c1ccc2ccccc2c1)Nc1ncccc1O | 20.5% [at 2.33 µM] | –
30 | CCn1c(SCC(=O)N/N=C/C=C/c2ccccc2[N+](=O)[O-])nnc1-c1ccccc1 | – | 39.8 µM (active)
31 | CSc1ccccc1NC(=O)c1cnc2sc(C)cn2c1=O | -1.35% | –
32 | CCC(=O)c1ccc(OCC(=O)OCC(=O)N2CCc3ccccc3C2)cc1 | -11.3% [at 2.33 µM] | –
33 | CC(=O)c1sc(N/N=C\c2ccc(C)cc2)nc1C | 8.51% | –
34 | Cc1[nH]c2ccccc2c1/C=N\NC(=O)Cn1nnc(-c2ccccc2)n1 | 20.7% | –
35 | COc1ccc(C(=O)OCC(=O)Nc2ccc3[nH]c(=O)[nH]c3c2)c(OC)c1OC | 4.23% [at 0.501 µM] | –
36 | Cc1ccc(Cn2c(C)c3cnn(CC(=O)NCc4ccccc4)c(=O)c3c2C)cc1 | -9.83% | –
37 | O=C(O)CCC(=O)Nc1ccc(N2CCOCC2)cc1 | -10.4% | –
38 | CCOC(=O)c1ccc(NC2=CC(c3ccc(OCC)cc3)N(c3ccc(C(=O)OCC)cc3)C2=O)cc1 (stereo not drawn) | -41.8% | –
39 | CSc1ccc(/C=N/N2CCN(Cc3ccccc3Cl)CC2)cc1 | – | 14.1 µM (active)
40 | COc1ccccc1-c1nc(N2CCN(C)CC2)c2ccccc2n1 | 0.0472% [at 0.501 µM] | –
41 | Cc1cc(C)cc(-n2c(SCC(=O)NCC3CCCO3)nc3c([nH]c4ccccc43)c2=O)c1 (stereo not drawn) | 12% | –
42 | CN1C(C(=O)NCc2ccco2)CC2Cn3c(nc4ccccc43)C21 (stereo not drawn) | 16.2% [at 2.33 µM] | –
43 | Cc1cccc(N2CCN(C3=C(c4ccccc4)C(=O)c4ccccc43)CC2)c1C | – | 3.55 µM (active)
44 | CSCCC(NC(=O)c1ccco1)C(=O)NCCc1ccc(F)cc1 (stereo not drawn) | 40.1% [at 12.7 µM] | –
45 | Cc1ccc(C2C3=C(Nc4[nH]n(-c5ccccc5)c(=O)c42)c2ccccc2C3=O)cc1 (stereo not drawn) | – | 3.16 µM (active)
46 | CC(=O)Nc1ccc(S(=O)(=O)Nc2ccc(N3CCOCC3)c(F)c2)cc1 | -11.3% | –
47 | Cc1ccc(-n2nc(CO)c(C(=O)NCCc3ccccc3)n2)cc1 | 7.14% | –
48 | Cn1c(=O)c2sccc2n2c(CCC(=O)NCc3ccccc3Cl)nnc12 | -1.25% | –

Row | SMILES | activity, negative = inhibition | Potency
49 | COc1ccc(CC(=O)NCCc2sc3nc(-c4ccc(OC)cc4)nn3c2C)cc1 | 7.66% | –
50 | CCOC(=O)c1cc(Sc2ccccc2N)cc(C(=O)OCC)n1 | 45% [at 102 µM] | –
51 | CCOC(=O)c1c(SCC(=O)Nc2cccc(C)c2C)nc(=O)[nH]c1C | 4.2% | –
52 | COc1ccc(CNC(=O)COC(=O)c2ccc(C)c(S(=O)(=O)N3CCOCC3)c2)cc1OC | -2.29% | –
53 | O=C(CSc1nnc(-c2cccs2)n1-c1ccccc1)N1CCN(C(=O)c2ccco2)CC1 | – | 7.08 µM (active)
54 | COc1ccc(S(=O)(=O)N2CCOC23CCN(S(=O)(=O)c2ccc([N+](=O)[O-])cc2)CC3)cc1 | -2.42% [at 0.501 µM] | –
55 | O=C(c1ccccc1)c1ccc2nc(N3CCCCC3)c3nncn3c2c1 | – | 44.7 µM (active)
56 | Cc1ccc(C)c(N2CCN(CCCNC(=O)Nc3ccc(Cl)cc3)CC2)c1 | -40.9% | –
57 | Cc1ccccc1C(=O)NC(=S)Nc1ccc(N2CCN(C(=O)c3ccccc3)CC2)cc1 | -1.64% [at 102 µM] | –
58 | COc1ccc(CN(C)C(=O)c2cc(-c3ccc(C)cc3C)nc3ccccc23)c(OC)c1OC | -28.5% [at 102 µM] | –
59 | O=C(CCc1nc2sc3c(c2c(=O)[nH]1)CCCC3)NCC(=O)Nc1ccccc1Br | -4.82% [at 12.7 µM] | –
60 | CC1CCN(c2nc3ccc(C(=O)N4CCN(c5ccccc5)CC4)cc3s2)CC1 | -31.4% | –
61 | Cc1cccc(C)c1NC(=O)CSc1nc2c([nH]1)c(=O)n(C)c(=O)n2C | 1.79% | –
62 | Cc1cc2n(n1)C(c1cc(C(C)(C)C)c(O)cc1O)Nc1ccccc1-2 (stereo not drawn) | -4.03% | –
63 | COc1cc(NC(=O)COC(=O)CSc2ccc3ccccc3c2)c(C)cc1[N+](=O)[O-] | -14.8% | –
64 | COc1cc2[nH]c(=S)n(Cc3ccc(F)cc3)c(=O)c2cc1OC | 9.96% [at 102 µM] | –
65 | Cc1cccn2c(=O)c(C(=O)NC(C)c3ccccc3)cnc12 (stereo not drawn) | 15.6% | –
66 | CC(Oc1cc2oc(=O)c3c(c2cc1Cl)CCCC3)C(=O)NCc1ccncc1 (stereo not drawn) | 5.02% [at 102 µM] | –
67 | O=C1N[C@@H](Cc2ccccc2)C(=O)N2[C@H]1C[C@]1(Br)c3ccccc3N(S(=O)(=O)c3ccccc3)[C@H]21 | 7.4% [at 2.33 µM] | –
68 | COC(=O)c1ccc(COC(=O)c2cnc(Cl)c(Cl)c2)cc1 | 17.8% [at 102 µM] | –
69 | Cc1nnc(SCc2cccc(Cl)c2)n(N)c1=O | 6.28% [at 102 µM] | –
70 | Cc1ccc(-n2c(SCC(=O)Nc3cccc(F)c3)nc3c(oc4ccccc43)c2=O)cc1C | -33.8% | –
71 | CCOc1ccc(OCc2ccc(C(=O)Nc3cccc(C)n3)o2)cc1 | – | 44.7 µM (active)
72 | Cc1ccc(C(C)C)cc1OCC(=O)Nc1ccccc1N1CCCC1 | – | 79.4 µM (active)

Row | SMILES | activity, negative = inhibition | Potency
73 | CCOc1ccccc1N(C)C(=O)c1cc2c(s1)-c1ccccc1OC2 | 19.4% | –
74 | O=C(Nc1cc(S(=O)(=O)N2CCOCC2)ccc1OCC(F)(F)F)c1ccc(N2CCCC2=O)cc1 | -48.4% [at 102 µM] | –
75 | O=C(COC(=O)c1ccc(F)cc1F)Nc1ncccn1 | – | 35.5 µM (active)
76 | CN(CC(=O)Nc1ccc(Cl)cc1)C(=O)c1ccc(COc2ccccc2)cc1 | 18.8% | –
77 | O=C(NC(Cc1ccccc1)C(=O)N1CCCC(C(F)(F)F)C1)c1ccccc1 (stereo not drawn) | -2.41% [at 102 µM] | –
78 | CCOC(=O)CC1COCCN1C(=O)c1cc(COc2ccc(F)c(F)c2)on1 (stereo not drawn) | -0.953% [at 102 µM] | –
79 | CCc1nn(CCCC(=O)Nc2ccc(C)cc2C)c(=O)c2cc3occc3n12 | 0.152% | –
80 | O=C(N[C@@H](Cc1c[nH]c2ccccc12)C(=O)O)OCC1c2ccccc2-c2ccccc21 | -0.61% [at 0.501 µM] | –
81 | CCOc1ccc(Nc2ncnc3scc(-c4ccc(OC)cc4)c23)cc1 | 2.22% [at 12.7 µM] | –
82 | CCOC(=O)c1c(NC(=S)NC(=O)c2ccco2)sc2c1CCCC2 | -1.7% [at 102 µM] | –
83 | COc1ccccc1C(=O)NC(CCSC)C(=O)NNC(=O)c1ccccc1C (stereo not drawn) | 25.8% [at 0.501 µM] | –
84 | CSc1ccc(NC(=O)Cn2nnnc2-c2ccccc2F)cc1 | 3.59% | –
85 | Cc1ccc(S(=O)(=O)NCCN2CCOCC2)cc1C | -19.4% [at 12.7 µM] | –
86 | CCCCn1c(N)c(N(CC(C)C)C(=O)CSc2ccc([N+](=O)[O-])cc2)c(=O)[nH]c1=O | – | 50.1 µM (active)
87 | O=C(CN1CCN(C/C=C/c2ccccc2)CC1)Nc1ccc(F)cc1F | -7.31% [at 102 µM] | –
88 | Cc1cc(NC(=O)COC(=O)COc2ccc(Cl)cc2C)c([N+](=O)[O-])cc1C | – | 8.91 µM (active)
89 | O=C(CC1C(=O)NCCN1CC(c1ccccc1)c1ccccc1)NCCc1cn[nH]c1 (stereo not drawn) | – | 44.7 µM (active)
90 | CN(C)S(=O)(=O)c1cc(NC(=O)CN2C(=O)NC3(CCCc4ccccc43)C2=O)ccc1Cl (stereo not drawn) | -7.78% | –
91 | CCc1ccc(S(=O)(=O)n2ccnc2)cc1 | 1.45% | –
92 | COc1ccc(C(=O)Nc2ccc(CN3CCOCC3)cc2)cc1 | 39.7% [at 12.7 µM] | –
93 | COc1ccc(S(=O)(=O)NCc2cccn2Cc2cccc(C)c2)cc1Cl | -4.35% | –

Reference: PubChem BioAssay AID504332 (National Center for Advancing Translational Sciences (NCATS), 2011)
